Measured values: the supplement of paper PMC6555819

Key:
Test in all cases: PBM binding z-score (relative to random genomic background probes); higher = stronger binding; sequences stand for … in GC…GCGATTGACAGCGTAGAATGAAGG
[1] = system: PPARg:RXRa DBDmut IVT, anti-RXR (DBD mutation: RXRa K156A/R161A, NR concentration 270 nM, RXRa partner concentration 90 nM)
How it was run: (§1)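 Binding z-scores take random background probes as their reference. They come from custom Agilent 4×180K protein-binding microarrays incubated 1 h with ligand-free nuclear receptor dimers, with antibodies against each partner (one per run) detecting binding. Scanned fluorescence was regression-normalized.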

[2] = system: PPARg:RXRa IVT, anti-PPARg (NR concentration 270 nM, RXRa partner concentration 90 nM)
How it was run: as §1

[3] = system: PPARg DBDmut:RXRa IVT, anti-PPARg (DBD mutation: PPARg1 K132A/R137A, NR concentration 270 nM, RXRa partner concentration 90 nM)
How it was run: as §1

[4] = system: PPARg DBDmut IVT, anti-PPARg (DBD mutation: PPARg1 K132A/R137A, NR concentration 270 nM)
How it was run: as §1

[5] = system: PPARg homodimer (NR concentration 180 nM)
How it was run: as §1

[6] = system: PXR:RXRa (NR concentration 270 nM, RXRa partner concentration 90 nM)
How it was run: as §1

[7] = system: PXR homodimer (NR concentration 270 nM)
How it was run: as §1

[8] = system: RARa:RXR (NR concentration 270 nM, RXRa partner concentration 90 nM)
How it was run: as §1

[9] = system: RARa homodimer (NR concentration 270 nM)
How it was run: as §1

[10] = system: RARb:RXRa (NR concentration 270 nM, RXRa partner concentration 90 nM)
How it was run: as §1

[11] = system: RARb homodimer (NR concentration 270 nM)
How it was run: as §1

[12] = system: RARg:RXRa (NR concentration 270 nM, RXRa partner concentration 90 nM)
How it was run: as §1

[13] = system: RARg homodimer (NR concentration 270 nM)
How it was run: as §1

[14] = system: RXRa DBDmut IVT, anti-RXR (DBD mutation: RXRa K156A/R161A, NR concentration 90 nM)
How it was run: as §1

[15] = system: RXRa homodimer (NR concentration 180 nM)
How it was run: as §1

[16] = system: THRa:RXRa (NR concentration 90 nM, RXRa partner concentration 90 nM)
How it was run: as §1

[17] = system: THRa homodimer (NR concentration 90 nM)
How it was run: as §1

[18] = system: VDR homodimer (NR concentration 270 nM)
How it was run: as §1

For CCGAGTAGGTTATGGGGCATTCAAGCAACGGTGA, the PBM binding z-score [1] was 3.32, the PBM binding z-score [2] was 3.2 and the PBM binding z-score [3] was -0.98. It also gave a PBM binding z-score [4] of 0.0415, a PBM binding z-score [5] of 1.36 and a PBM binding z-score [6] of -0.0285. It also gave a PBM binding z-score [7] of -0.292, a PBM binding z-score [8] of 0.26 and a PBM binding z-score [9] of -0.114. The PBM binding z-score [10] was 1.08, the PBM binding z-score [11] was 0.855 and the PBM binding z-score [12] was 0.557. The PBM binding z-score [13] was 0.579, the PBM binding z-score [14] was 0.355 and the PBM binding z-score [15] was 0.617. It also gave a PBM binding z-score [16] of 0.205, a PBM binding z-score [17] of 0.0762 and a PBM binding z-score [18] of 0.0962.

With TAGCCTAGCTCATGGGCCAGTATACCACGCGAAC the PBM binding z-score [1] was -1.04, the PBM binding z-score [2] was -0.618 and the PBM binding z-score [3] was 0.0751. For the same sequence, the PBM binding z-score [4] was -0.524, the PBM binding z-score [5] was -0.407 and the PBM binding z-score [6] was -0.739. It also gave a PBM binding z-score [7] of -0.677, a PBM binding z-score [8] of -0.584 and a PBM binding z-score [9] of -0.475. It also gave a PBM binding z-score [10] of -0.413, a PBM binding z-score [11] of -0.141 and a PBM binding z-score [12] of -0.422. For the same sequence, the PBM binding z-score [13] was -0.314, the PBM binding z-score [14] was -1.22 and the PBM binding z-score [15] was -0.408. It also gave a PBM binding z-score [16] of -0.643, a PBM binding z-score [17] of -0.48 and a PBM binding z-score [18] of -0.464.

For TAGCCTAGGTCATGCGGGCCATTATAGTGTCGGC, the PBM binding z-score [1] was 2.07, the PBM binding z-score [2] was 2.84 and the PBM binding z-score [3] was 0.0501. It also gave a PBM binding z-score [4] of -0.158, a PBM binding z-score [5] of 0.864 and a PBM binding z-score [6] of 1.97. It also gave a PBM binding z-score [7] of 0.0749, a PBM binding z-score [8] of 2.7 and a PBM binding z-score [9] of -0.379. For the same sequence, the PBM binding z-score [10] was 3.69, the PBM binding z-score [11] was 3.04 and the PBM binding z-score [12] was 4.02. It also gave a PBM binding z-score [13] of 4.28, a PBM binding z-score [14] of 1.05 and a PBM binding z-score [15] of 3.23. For the same sequence, the PBM binding z-score [16] was 3.16, the PBM binding z-score [17] was 1.17 and the PBM binding z-score [18] was 1.49.

Work on AGAACGAGGGCAATGAGTTGATAGCCCGGGTGGC yielded a PBM binding z-score [1] of 3.22, a PBM binding z-score [2] of 2.62 and a PBM binding z-score [3] of 0.0916. The PBM binding z-score [4] was -0.0623, the PBM binding z-score [5] was 0.48 and the PBM binding z-score [6] was 1.43. It also gave a PBM binding z-score [7] of 5.33, a PBM binding z-score [8] of 0.0801 and a PBM binding z-score [9] of -0.603. For the same sequence, the PBM binding z-score [10] was 2.13, the PBM binding z-score [11] was 0.793 and the PBM binding z-score [12] was 0.874. For the same sequence, the PBM binding z-score [13] was 1.57, the PBM binding z-score [14] was 1.84 and the PBM binding z-score [15] was 0.855. The PBM binding z-score [16] was 0.913, the PBM binding z-score [17] was -0.362 and the PBM binding z-score [18] was 2.96.

Sequence TCATATAGGTAAACAGGTGAAAGTCCGTAAGTTA has a PBM binding z-score [1] of 4.87, a PBM binding z-score [2] of 4.6 and a PBM binding z-score [3] of 1.08. The PBM binding z-score [4] was 0.871, the PBM binding z-score [5] was 1.31 and the PBM binding z-score [6] was 0.894. For the same sequence, the PBM binding z-score [7] was 0.216, the PBM binding z-score [8] was 1.3 and the PBM binding z-score [9] was 1.12. For the same sequence, the PBM binding z-score [10] was 0.78, the PBM binding z-score [11] was 0.747 and the PBM binding z-score [12] was 0.484. For the same sequence, the PBM binding z-score [13] was 0.254, the PBM binding z-score [14] was 1.68 and the PBM binding z-score [15] was 1.04. The PBM binding z-score [16] was 0.795, the PBM binding z-score [17] was 0.578 and the PBM binding z-score [18] was 0.358.

Work on ATCGACAGGTCGACGAGGTGAGTATACACCGTTT yielded a PBM binding z-score [1] of -0.262, a PBM binding z-score [2] of 0.929 and a PBM binding z-score [3] of 0.221. The PBM binding z-score [4] was 0.384, the PBM binding z-score [5] was 0.58 and the PBM binding z-score [6] was 0.461. The PBM binding z-score [7] was -0.437, the PBM binding z-score [8] was 1.54 and the PBM binding z-score [9] was 0.5. For the same sequence, the PBM binding z-score [10] was 1.53, the PBM binding z-score [11] was 0.949 and the PBM binding z-score [12] was 1.55. The PBM binding z-score [13] was 1.78, the PBM binding z-score [14] was 0.12 and the PBM binding z-score [15] was 1.58. It also gave a PBM binding z-score [16] of 2.58, a PBM binding z-score [17] of 0.428 and a PBM binding z-score [18] of 0.49.

Work on TCAGACAGGTGAAGGTGACTCAGGTACGCAGTCG yielded a PBM binding z-score [1] of 2.42, a PBM binding z-score [2] of 1.7 and a PBM binding z-score [3] of 0.953. The PBM binding z-score [4] was 0.0936, the PBM binding z-score [5] was 0.74 and the PBM binding z-score [6] was 0.711. For the same sequence, the PBM binding z-score [7] was 0.325, the PBM binding z-score [8] was 0.812 and the PBM binding z-score [9] was -0.0576. The PBM binding z-score [10] was 1.62, the PBM binding z-score [11] was 1.6 and the PBM binding z-score [12] was 0.814. It also gave a PBM binding z-score [13] of 0.949, a PBM binding z-score [14] of 0.889 and a PBM binding z-score [15] of 0.995. The PBM binding z-score [16] was 1.66, the PBM binding z-score [17] was 0.461 and the PBM binding z-score [18] was 0.358.
